{
  "source": "the supplement of paper PMC8975748",
  "note": "Counter-ions that a name gives are not always drawn.",
  "data": [
    {"system": "Saccharomyces cerevisiae BY4741 SeMeCo community", "experiment": "z-score of subpopulation abundance vs DMSO median, subpopulation auxotrophic for L; higher = larger share of this subpopulation than in DMSO controls", "details": "10 µM; 24 h; SM minimal medium; subpopulation (auxotrophy): L", "experimental": "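Fluorescent four-plasmid SeMeCo (self-establishing metabolically cooperating S. cerevisiae BY4741 community; plasmids pH-mRuby2, pL-mWasabi, pU-eCFP, pM-TagRFP657) was grown 24 h in minimal SM medium with each Selleck FDA-approved drug at 10 µM in 384-well plates. Cells were fixed and imaged by high-content confocal microscopy. For each auxotrophic subpopulation (and the prototroph), a z-score gives the deviation from the DMSO vehicle-control population median.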", "values": [
      {"smiles": "NC[C@@H]1O[C@H](O[C@H]2[C@@H](O)[C@H](O[C@@H]3[C@@H](O)[C@H](N)C[C@H](N)[C@H]3O[C@H]3O[C@H](CN)[C@@H](O)[C@H](O)[C@H]3N)O[C@@H]2CO)[C@H](N)[C@@H](O)[C@@H]1O", "note": "[Neomycin sulfate]", "z-score of subpopulation abundance": 0.21},
      {"smiles": "COC(=O)Nc1nc2cc(C(=O)c3ccccc3)ccc2[nH]1", "note": "[Mebendazole]", "z-score of subpopulation abundance": 0.37},
      {"smiles": "CCCCCCCCc1ccc(CCC(N)(CO)CO)cc1", "note": "[Fingolimod]", "z-score of subpopulation abundance": -1.22},
      {"smiles": "CO[C@@]1(NC(=O)CSC[C@@H](N)C(=O)O)C(=O)N2C(C(=O)O)=C(CSc3nnnn3C)CS[C@@H]21", "note": "[Cefminox Sodium]", "z-score of subpopulation abundance": 1.5},
      {"smiles": "CC/C(=C(\\c1ccccc1)c1ccc(OCCN(C)C)cc1)c1ccccc1", "note": "[Tamoxifen]", "z-score of subpopulation abundance": 0.96},
      {"smiles": "CC/C(=C(\\c1ccccc1)c1ccc(OCCN(C)C)cc1)c1ccccc1", "note": "[Tamoxifen Citrate]", "z-score of subpopulation abundance": -0.42},
      {"smiles": "COc1cc(N)c(Cl)cc1C(=O)NC1CCN(CCCOc2ccc(F)cc2)CC1OC", "note": "(stereo not given) [Cisapride]", "z-score of subpopulation abundance": 0.11},
      {"smiles": "CC(C)c1nc(N(C)S(C)(=O)=O)nc(-c2ccc(F)cc2)c1/C=C/[C@@H](O)C[C@@H](O)CC(=O)O", "note": "[Rosuvastatin]", "z-score of subpopulation abundance": 2.53},
      {"smiles": "COC(=O)C1=C(C)NC(C)=C(C(=O)OC2CCCN(Cc3ccccc3)C2)C1c1cccc([N+](=O)[O-])c1", "note": "(stereo not given) [Benidipine HCl]", "z-score of subpopulation abundance": 1.12},
      {"smiles": "CCCCCc1ccc(C)cc1O", "note": "[Amylmetacresol]", "z-score of subpopulation abundance": 0.4},
      {"smiles": "CC[C@H]1OC(=O)[C@H](C)[C@@H](O[C@H]2C[C@@](C)(OC)[C@@H](O)[C@H](C)O2)[C@H](C)[C@@H](O[C@@H]2O[C@H](C)C[C@H](N(C)C)[C@H]2O)[C@](C)(O)C[C@@H](C)C(=O)[C@H](C)[C@@H](O)[C@]1(C)O", "note": "[Erythromycin thiocyanate]", "z-score of subpopulation abundance": -0.64},
      {"smiles": "Cc1cc2c(s1)Nc1ccccc1N=C2N1CCN(C)CC1", "note": "[Olanzapine]", "z-score of subpopulation abundance": -0.11},
      {"smiles": "CCCCCOc1ccccc1/C(=C\\SC)n1ccnc1", "note": "[Neticonazole Hydrochloride]", "z-score of subpopulation abundance": -1.5},
      {"smiles": "CCN1CCC[C@H]1CNC(=O)c1cc(S(N)(=O)=O)ccc1OC", "note": "[Levosulpiride]", "z-score of subpopulation abundance": -0.4},
      {"smiles": "C[C@]12CC[C@@H]3c4ccc(O)cc4CC[C@H]3[C@@H]1CC[C@@H]2O", "note": "[Estradiol]", "z-score of subpopulation abundance": -0.14},
      {"smiles": "CC1=C(CC(=O)O)c2cc(F)ccc2/C1=C\\c1ccc([S+](C)[O-])cc1", "note": "(stereo not given) [Sulindac]", "z-score of subpopulation abundance": 1.59},
      {"smiles": "N#CC(c1ccc(Cl)cc1)c1c(Cl)cc(-n2ncc(=O)[nH]c2=O)cc1Cl", "note": "(stereo not given) [Diclazuril]", "z-score of subpopulation abundance": -0.07},
      {"smiles": "Cc1c(-c2ccccc2)oc2c(C(=O)OCCN3CCCCC3)cccc2c1=O", "note": "[Flavoxate HCl]", "z-score of subpopulation abundance": 0.83},
      {"smiles": "COCCCC/C(=N\\OCCN)c1ccc(C(F)(F)F)cc1", "note": "[Fluvoxamine maleate]", "z-score of subpopulation abundance": 0.54},
      {"smiles": "CCn1cc(C(=O)O)c(=O)c2cc(F)c(N3CCNCC3)cc21", "note": "[Norfloxacin]", "z-score of subpopulation abundance": -0.15},
      {"smiles": "COc1cc2c(cc1OC)C(=O)C(CC1CCN(Cc3ccccc3)CC1)C2", "note": "(stereo not given) [Donepezil HCl]", "z-score of subpopulation abundance": -0.02},
      {"smiles": "COc1cc(O)c(C(=O)Nc2nc(C(=O)NCCN(C(C)C)C(C)C)cs2)cc1OC", "note": "[Acotiamide hydrochloride]", "z-score of subpopulation abundance": -0.26},
      {"smiles": "COC(=O)Nc1nc2cc([S+]([O-])c3ccccc3)ccc2[nH]1", "note": "(stereo not given) [Oxfendazole]", "z-score of subpopulation abundance": -1.92},
      {"smiles": "CCCCCCCCCCCCCCCC[N+](C)(C)C", "note": "[Cetrimonium Bromide (CTAB)]", "z-score of subpopulation abundance": -1.79},
      {"smiles": "COCCCN1CCC(NC(=O)c2cc(Cl)c(N)c3c2OCC3)CC1", "note": "[Prucalopride]", "z-score of subpopulation abundance": -0.58},
      {"smiles": "CCC[C@@H]1C[C@@H](C(=O)N[C@@H]([C@H]2O[C@H](SC)[C@H](O)[C@@H](O)[C@H]2O)[C@H](C)Cl)N(C)C1", "note": "[Clindamycin HCl]", "z-score of subpopulation abundance": 0.8},
      {"smiles": "Nc1nc2[nH]cc(CCc3ccc(C(=O)N[C@@H](CCC(=O)O)C(=O)O)cc3)c2c(=O)[nH]1", "note": "[Pemetrexed Disodium Hydrate]", "z-score of subpopulation abundance": 3.26},
      {"smiles": "CC1=C[C@H]2C(=O)O[C@H]3C[C@@H](C/C=C(\\C)C[C@@H](C)/C=C/C=C4\\CO[C@H](/C1=N\\O)[C@@]42O)O[C@@]1(CC[C@H](C)[C@@H](C)O1)C3.CC[C@H]1O[C@]2(CC[C@@H]1C)C[C@@H]1C[C@@H](C/C=C(\\C)C[C@@H](C)/C=C/C=C3\\CO[C@@H]4/C(=N\\O)C(C)=C[C@@H](C(=O)O1)[C@]34O)O2", "note": "[Milbemycin Oxime]", "z-score of subpopulation abundance": 0.14},
      {"smiles": "CC[C@@]1(O)C(=O)OCc2c1cc1n(c2=O)Cc2cc3cc(O)ccc3nc2-1", "note": "[Hydroxy Camptothecine]", "z-score of subpopulation abundance": 2.31},
      {"smiles": "CC(=O)OCC1=C(C(=O)O)N2C(=O)[C@@H](NC(=O)CSc3ccncc3)[C@H]2SC1", "note": "[Cephapirin Benzathine]", "z-score of subpopulation abundance": -0.54},
      {"smiles": "CC(=O)NC[C@H]1CN(c2ccc(N3CCOCC3)c(F)c2)C(=O)O1", "note": "[Linezolid]", "z-score of subpopulation abundance": -0.63},
      {"smiles": "NC(=O)[C@@H]1CC[C@@H]2CN1C(=O)N2OS(=O)(=O)O", "note": "[Avibactam sodium]", "z-score of subpopulation abundance": 0.6},
      {"smiles": "Cc1ccnc(NS(=O)(=O)c2ccc(N)cc2)n1", "note": "[Sulfamerazine]", "z-score of subpopulation abundance": 1.54},
      {"smiles": "Cc1ccsc1/C=C/C1=NCCCN1C", "note": "[Morantel tartrate]", "z-score of subpopulation abundance": -1.36},
      {"smiles": "CCCOc1ccc2[nH]c(NC(=O)OC)nc2c1", "note": "[Oxibendazole]", "z-score of subpopulation abundance": 0.1},
      {"smiles": "CO/N=C(\\C(=O)N[C@@H]1C(=O)N2C(C(=O)OC(C)OC(C)=O)=C(COC(N)=O)CS[C@H]12)c1ccco1", "note": "(stereo not given in full) [Cefuroxime axetil]", "z-score of subpopulation abundance": -0.95},
      {"smiles": "OC(Cn1cncn1)(Cn1cncn1)c1ccc(F)cc1F", "note": "[Fluconazole]", "z-score of subpopulation abundance": -0.88},
      {"smiles": "CO[C@H]1C[C@@H]2CC[C@@H](C)[C@@](O)(O2)C(=O)C(=O)N2CCCC[C@H]2C(=O)O[C@H]([C@H](C)C[C@@H]2CC[C@@H](OC(=O)C(C)(CO)CO)[C@H](OC)C2)CC(=O)[C@H](C)/C=C(\\C)[C@@H](O)[C@@H](OC)C(=O)[C@H](C)C[C@H](C)/C=C/C=C/C=C/1C", "z-score of subpopulation abundance": -0.9},
      {"smiles": "C[C@@H](O)[C@H]1C(=O)N2C(C(=O)OCOC(=O)C(C)(C)C)=C(SC3CN(C4=NCCS4)C3)[C@H](C)[C@H]12", "note": "[Tebipenem Pivoxil]", "z-score of subpopulation abundance": 0},
      {"smiles": "NC12CC3CC(CC(C3)C1)C2", "note": "[Amantadine HCl]", "z-score of subpopulation abundance": -0.67}
    ]}
  ]
}
